Source: the supplement of paper PMC12819154, “High-throughput peptide-centric local stability assay extends protein–ligand identification to membrane proteins, tissues and bacteria” (Nature Structural & Molecular Biology, 2025)
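Note: lysate desalted by size exclusion to strip endogenous ATP, peptide intensities built from DIA-NN precursor signals, and peptides missing any value discarded before comparison.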

These compounds were tested against T1, UniProt P76038 (assay: log2 fold change of tryptic peptide abundance, ligand vs vehicle (limited proteolysis) (log2 ratio); higher = more trypsin-susceptible (destabilized)). Details: peptide sequence: GLQELVVATGGSLHRK; peptide start residue: 116; ligand concentration: 5 mM; sample: E. coli desalted lysate; replicate design: treated before aliquoting.
T1 sequence (whole entry): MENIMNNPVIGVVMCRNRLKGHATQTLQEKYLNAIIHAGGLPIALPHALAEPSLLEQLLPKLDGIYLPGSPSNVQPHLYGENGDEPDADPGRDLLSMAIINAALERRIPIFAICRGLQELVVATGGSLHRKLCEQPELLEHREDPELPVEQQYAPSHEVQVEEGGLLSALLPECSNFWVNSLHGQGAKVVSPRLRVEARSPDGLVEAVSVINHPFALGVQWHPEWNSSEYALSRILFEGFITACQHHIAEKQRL
Method: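 HT-PELSA: desalted E. coli K-12 BW25113 lysate (with 12 mM MgCl2) incubated with 5 mM ATP (pH 7) or water for 30 min at 25 C, then a 4 min trypsin pulse at 22 C. Peptides were quantified by DIA-MS (4 replicates). Value is the peptide log2 fold change (treated/control); negative = stabilized. Scale: negative = ligand-stabilized region.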
For `Nc1ncnc2c1ncn2[C@@H]1O[C@H](COP(=O)(O)OP(=O)(O)OP(=O)(O)O)[C@@H](O)[C@H]1O` [adenosine 5'-triphosphate], the log2 fold change was 1.55.
